# Reference: PubChem BioAssay AID504546 (Broad Institute, 2011)
# Results filed as inconclusive are left out. Activity calls are given as the source filed them.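 How the source made its calls: active means every repeat run fits a falling-signal curve with half-maximal potency within ten times top tested dose; inconclusive means runs disagree, or flat moderate drop, or poor fit; inactive means every run inactive, including signal moving upward.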
# Experiment: ADP-Glo luciferase signal interference – biochemical, luminescence, cherry-picked samples, set 2, artefact control for CDK5 inhibitor project, dose response (AID 504546);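 further: 0% = DMSO wells and -100% = wells lacking ADP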
# Settings: ADP-Glo detection reagent counter screen, 5 uM ADP; series mostly up to 30 µM; activity change, negative = inhibition: at the top concentration
row,Structure (SMILES),"activity change, negative = inhibition"
1,N#Cc1cn(C2OC(CO)C(O)C2O)c2ncnc(N)c12 (stereo not drawn),-1.1% (inactive)
2,COc1cc2c(ccc3c4cc(OC)c(OC)cc4c[n+](C)c23)cc1O,0.712% (inactive)
3,O=C1Nc2ccccc2/C1=C/c1cnc[nH]1,0.806% (inactive)
4,NC(=O)c1cn(C2OC(CO)C(O)C2O)c2ncnc(N)c12 (stereo not drawn),9.4% (inactive)
5,N#Cc1c(Br)n(C2OC(CO)C(O)C2O)c2ncnc(N)c12 (stereo not drawn),-8.62% (inactive)
6,Nc1ncnc2c1ccn2[C@@H]1O[C@H](CO)[C@@H](O)[C@H]1O,4.16% (inactive)
7,Nc1ccc(CC2=NCCN2)cc1,-7.41% (inactive)
8,NC(=O)c1c(Br)n(C2OC(CO)C(O)C2O)c2ncnc(N)c12 (stereo not drawn),11.1% (inactive)
